# Results filed as inconclusive are left out. A call without a number means that no potency is given here. Active and inactive are the calls of the source. The call rests on the fitted dose curve; in most records, active means well fitted inhibition curve with a large enough effect; inconclusive means small, poorly fitted or top-dose-only effect; inactive means flat fitted curve, though single readings scatter.
# Test system: Zika virus NS2B-NS3 protease
# Assay: Primary screen GU AMC qHTS for Zika virus inhibitors (AID 1347154); further: nearly all actives have a fitted effect of over 70% in size
# Method in brief: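 Unlinked Zika NS2B hydrophilic domain/NS3 protease domain noncovalent complex (25 nM final) in 10 mM Tris-HCl pH 8.0, 0.01% Tween 20, with AMC peptide substrate. Fluorescence (ex 340, em 450 nm) change over 15 min, room temperature; percent inhibition fitted to 4-parameter Hill equation.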
row,Structure (SMILES),Potency
1,CC(=Nc1ccccc1N)c1c(C)cc(=O)n(O)c1O,inactive
2,Cc1cc2nc3c(=O)[nH]c(=O)nc-3n(C)c2cc1C=O,inactive
